According to PubChem BioAssay (EPA / NIEHS):
Calls of active or inactive are those of the source. Rule for the calls: active = hit-call score of the fitted dose curve at least 0.9, where 1 is the maximum; inactive = score below 0.9.

Assay: IUF_NPC4_neurite_length_120hr: Leibniz Research Institute for Environmental Medicine (IUF) 120-hour Neuronal Morphology Assay for Neurite Length (NPC4) (AID 2284302)
Protocol: IUF_NPC2-5 is a cell-based, multiplexed assay that uses hNPC, a human primary neural progenitor cells, with measurements taken at 72 or 120 hours after chemical dosing in a 96-well plate. Human neural progenitor cells (hNPC) are generated from human fetal brain cortex at gestational week (GW) 16-19. In the neural progenitor cell migration and differentiation assay (NPC2-5), hNPCs grown as spheres are plated on an extracellular matrix and migrate and differentiate out of the sphere core. The processes radial glia migration, neuronal and oligodendrocyte migration as well as neuronal differentiation, neuronal morphology and oligodendrocyte differentiation are studied using automated phase contrast imaging and automated fluorescence imaging in combination with high content image analysis. In parallel, the cell viability is assessed using an alamar blue viability assay and the cytotoxicity using a lactate dehydrogenase dependent membrane integrity assay.IUF_NPC4_neurite_length_120hr is one of 12 assay components measured from the IUF_NPC2-5 assay. The neurite length at 120 hr is the mean length in um of all neurons (see IUF_NPC3_neuronal_differentiation_120hr) that are identified by the skeletonization algorithm in Omnisphero.Data from the IUF_NPC4_neurite_length_120hr component was analyzed at the endpoint IUF_NPC4_neurite_length_120hr in the positive analysis fitting direction relative to DMSO as the negative control and baseline of activity. Using a type of differentiation reporter, gain or loss-of-signal activity can be used to understand developmental effects.
Culture protocol: After the cell expansion period the cells are cultured for up to four weeks in which they are passaged every week as described in 3.6. Between one to three days after passaging spheres at a size of 0.3 mm are picked for the test method. For the assessment of neural progenitor cell migration and differentiation, the spheres are plated on poly-D-lysine/laminin coated 96-well flat bottom plates in differentiation medium (N2) to initiate migration and differentiation. Thereby one 0.3 mm big sphere is plated in the middle of a well. The differentiation medium consists of DMEM and Ham's F12 at a ratio of 3 to 1 supplemented with 1% N2 and 1% penicillin and streptomycin. Within 5 days NPCs radially migrate out of the sphere core and differentiate into radial glia cells (nestin positive), neurons (TUBB3 positive), oligodendrocytes (O4 positive) and astrocytes (GFAP positive). Cultivation during the test method is performed at 37C and 5% CO2 at a ph of 7.2-7.6.Exposure: 0.3 mm big hNPC are plated in the already prepared test conditions. Exposure starts at day 0 of differentiation and is continued over five days of differentiation until the experiment is terminated. Cells are fed with fresh medium at day 3 of differentiation. Therefore, half of the test condition solution (e.g. solvent control or compound dilution) is replaced by freshly prepared test condition solution.Test Method: Migration distance and cytotoxicity is determined after 72 hours based on brightfield images of each well. The assay is terminated by the assessment of cell viability and cytotoxicity as well as cell fixation after 120 h. Immunocytochemistry is performed for Hoechst positive nuclei, TUBB3 positive neurons and O4 positive oligodendrocytes. On the ICC images, migration after 120 hours, neuronal and oligodendrocyte number, neuronal morphology and neuron/oligodendrocyte specific migration is assessed. immunocytochemical staining (ICC) generates an image for each sphere. The plates are scanned using an automated high content imaging device and all nuclei and their positions are determined automatically based on their intensity and size. Images are imported to the Omnisphero software to run the image analysis that measures the following endpoints. The method is set up for 8 test conditions including 7 compound concentrations and one SC. […]

Row | SMILES | outcome | AC50
1 | OCCOCCO | inactive | 
2 | CC(C)COC(=O)c1ccccc1C(=O)OCC(C)C | inactive | 
3 | COC(=O)Nc1nc2ccccc2[nH]1 |  | 8.96 µM (active)
4 | CCCCOC(=O)c1ccccc1C(=O)OCc1ccccc1 | inactive | 
5 | [O-][Cl+]O | inactive | 
6 | CC(C)(C)C(O)(CCc1ccc(Cl)cc1)Cn1cncn1 (stereo not given) | inactive | 
7 | CNC(=O)Oc1cccc2c1OC(C)(C)C2 | inactive | 
8 | CCC[CH2][Sn]([Cl])([CH2]CCC)[CH2]CCC |  | 0.303 µM (active)
9 | O=P(OCCCl)(OCCCl)OCCCl | inactive | 
10 | COP(=S)(OC)SCN1C(=O)c2ccccc2C1=O | inactive | 
